The nature of assay [1]: qHTS assay to test for compound auto fluorescence at 535 nm (green) in HEK293 cells (AID 720680).
The nature of assay [2]: qHTS assay to test for compound auto fluorescence at 535 nm (green) in HEK293 cell free culture (AID 720682). The essentials: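 DMEM + 10% FBS, cell-free; cpd or DMSO pinned in; Ex485/Em535 read; output as fluorescein-equivalent signal.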
On the technique in general: In qHTS, concentration-response curves come from the screen itself.

The nature of assay [3]: qHTS assay to test for compound auto fluorescence at 590 nm (red) in HEK293 cell free culture (AID 720683). The essentials: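 Red-channel autofluorescence of compounds in culture medium (DMEM, 10% FBS), no cells, measured at 540/590 nm. Rose Bengal sodium is the reference fluorophore for equivalence.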
Assay [4] can be described thus: qHTS assay to test for compound auto fluorescence at 590 nm (red) in HepG2 cell free culture (AID 720684). The essentials:
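Plate contents were MEM with 10% FBS plus test compound or DMSO, no cells. Fluorescence was recorded with 540 nm excitation and 590 nm emission.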

The nature of assay [5]: qHTS assay to test for compound auto fluorescence at 460 nm (blue) in HepG2 cell free culture (AID 720685). The essentials:
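Compound (23 nL) or DMSO pinned into cell-free MEM with 10% FBS; blue fluorescence read at 405/460 nm excitation/emission, expressed as auto-fluorescence equivalency to triamterene.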

Assay [6] can be described thus: qHTS assay to test for compound auto fluorescence at 460 nm (blue) in HepG2 cells (AID 720687). The essentials: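 Blue-channel autofluorescence (Ex/Em 405/460 nm, triamterene-equivalent) was measured after 1 hr compound exposure at 37 C, 5% CO2. Cells were HepG2, plated overnight at 37 C in MEM plus 10% FBS.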
The target of assay [7] is Glucocorticoid receptor (Homo sapiens) (UniProt P04150). Description: qHTS assay to identify small molecule agonists of the glucocorticoid receptor (GR) signaling pathway (AID 720691; active = well fitted activation curve with a large enough effect in the signal ratio in the repeat runs, not every such curve was filed as active; the % refers to the signal ratio). The essentials:
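GR-bla HeLa cells (beta-lactamase reporter under glucocorticoid response element) were plated 4 h at 37 C/5% CO2, given compounds in DMSO, and incubated 18 h at 37 C. LiveBLAzer B/G FRET substrate was added for 2 h at room temperature, then fluorescence intensity read.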

The target is the same in assay [8]. Description: qHTS assay to identify small molecule antagonists of the glucocorticoid receptor (GR) signaling pathway (AID 720692; active = well fitted inhibition curve with a large enough effect in the signal ratio in the repeat runs, not every such curve was filed as active; the % refers to the signal ratio). The essentials: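 GR-bla HeLa cells (beta-lactamase reporter under glucocorticoid response element) were pre-plated 4 h at 37 C, treated with compounds plus 5 nM dexamethasone (final) for 18 h, then read by LiveBLAzer B/G FRET fluorescence after 2 h.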

Assay [9] in a line: qHTS assay to identify small molecule antagonists of the glucocorticoid receptor (GR) signaling pathway - cell viability counter screen (AID 720693). Also: nearly all actives have a fitted effect of over 55% in size.
Assay [10] can be described thus: qHTS assay for identifying genotoxic compounds that show differential cytotoxicity against isogenic chicken DT40 cell lines with known DNA damage response pathways - wild type cell line (AID 743012). Also: nearly all actives have a fitted effect of over 60% in size. Also: potency is read from the fitted curve at half-maximal effect. The essentials:
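Parental DNA repair-proficient DT40 cells, 300 per well, were pre-incubated ~0.5 h at 37 C/5% CO2, pin-dosed with compounds in DMSO, then incubated 40 h. Viability was read as CellTiter-Glo luminescence after 30 min at room temperature.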

Assay [11] can be described thus: qHTS assay for identifying genotoxic compounds that show differential cytotoxicity against isogenic chicken DT40 cell lines with known DNA damage response pathways - Rev3 mutant cell line (AID 743014). Also: nearly all actives have a fitted effect of over 55% in size. Also: potency is read from the fitted curve at half-maximal effect.
The nature of assay [12]: qHTS assay for identifying genotoxic compounds that show differential cytotoxicity against isogenic chicken DT40 cell lines with known DNA damage response pathways - Rad54/Ku70 mutant cell line (AID 743015). Also: nearly all actives have a fitted effect of over 60% in size. Also: potency is read from the fitted curve at half-maximal effect.
Assay [13] in a line: qHTS assay to identify small molecule antagonists of the androgen receptor (AR) signaling pathway - cell viability counter screen (AID 743033; also: nearly all actives have a fitted effect of over 45% in size).
The nature of assay [14]: qHTS assay to identify small molecule antagonists of the androgen receptor (AR) signaling pathway using the MDA cell line - cell viability counter screen (AID 743041; also: nearly all actives have a fitted effect of over 45% in size). The essentials:
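R1881-driven MDA-kb2 AR-luc cells, 3,000/well, were dosed with library compounds for 16 h; cell health came from CellTiter-Fluor fluorescence in the reporter wells.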

Assay [15] can be described thus: qHTS assay to test for compound auto fluorescence at 535 nm (green) in HepG2 cell free culture (AID 720686).

SMILES strings stand for the structures. “And” between values parts separate entries of the source, which are not always exact repeats. Equal values may be shown once. Results filed as inconclusive are left out. Where a structure was tested more than once in an assay, its records may differ in their call. The source made the active and inactive calls. Unless noted, calls follow the shape of the dose curve; as a rule, active = well fitted curve in the direction sought with a large enough effect in the repeat runs; inconclusive = weak or mixed curves; inactive = no such curve, though single readings can be large; an effect the other way counts as inactive or inconclusive.
% is scaled to controls: 0 for no effect and ±100 for the full control effect.

Sequence of Glucocorticoid receptor (Homo sapiens) (P04150 whole entry, looked up): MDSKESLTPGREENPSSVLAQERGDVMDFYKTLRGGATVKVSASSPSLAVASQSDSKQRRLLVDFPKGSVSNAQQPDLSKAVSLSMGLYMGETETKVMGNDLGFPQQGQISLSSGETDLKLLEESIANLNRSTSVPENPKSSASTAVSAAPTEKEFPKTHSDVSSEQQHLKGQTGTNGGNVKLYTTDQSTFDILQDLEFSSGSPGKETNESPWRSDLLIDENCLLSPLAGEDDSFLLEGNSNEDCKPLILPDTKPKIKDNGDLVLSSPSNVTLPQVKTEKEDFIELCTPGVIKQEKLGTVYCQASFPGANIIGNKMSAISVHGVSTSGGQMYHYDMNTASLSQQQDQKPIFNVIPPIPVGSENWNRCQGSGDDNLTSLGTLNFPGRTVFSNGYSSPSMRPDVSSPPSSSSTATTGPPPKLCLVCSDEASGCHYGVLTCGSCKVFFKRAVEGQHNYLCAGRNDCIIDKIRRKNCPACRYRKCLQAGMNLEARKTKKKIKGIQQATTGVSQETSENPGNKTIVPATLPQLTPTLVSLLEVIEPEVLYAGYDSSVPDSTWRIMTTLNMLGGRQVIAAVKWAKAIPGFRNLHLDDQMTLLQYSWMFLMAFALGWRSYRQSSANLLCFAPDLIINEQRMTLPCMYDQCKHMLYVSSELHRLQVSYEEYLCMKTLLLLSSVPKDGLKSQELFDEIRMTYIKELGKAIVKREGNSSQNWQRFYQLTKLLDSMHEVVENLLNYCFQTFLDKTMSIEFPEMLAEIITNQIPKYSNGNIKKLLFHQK

On to `CC(=O)Nc1ccc(CC(=O)O)cc1`, for which the call in [1], in assay [2], in [3], in assay [4] and in [7] was inactive. Moreover, the Potency result in [5], in [6], in assay [8], in assay [9], in [10] and in assay [11] was “inactive” in each case. In addition, the Potency entry in assay [12], in [13] and in assay [14] was “inactive” each time.

In the case of `O=C(c1ccccc1)c1ccc(O)c(O)c1O`, the result in assay [1], in [2], in assay [3], in [4], in assay [15] and in assay [7] was inactive. The Potency entry in assay [5], in assay [6], in assay [8], in assay [9] and in [13] was “inactive” throughout. Moreover, the Potency in [11] and in [12] was 61.1 µM (active) in each case.

For the compound `C[Si](C)(C)N[Si](C)(C)C`, the result in assay [1], in assay [2], in assay [3], in assay [4], in assay [15] and in assay [7] was inactive. Further, the Potency result in assay [5], in assay [6], in assay [8], in [9], in [11] and in [12] was “inactive” throughout. In assay [14], the Potency entry was “inactive”.

On to `Oc1ccc(Cc2ccccc2O)cc1`, for which the result in assay [1], in assay [2], in assay [3], in [4], in assay [15] and in assay [7] was inactive. Further, the Potency result in [5], in [6], in assay [8], in assay [9], in assay [10] and in assay [11] was “inactive” in each case. The Potency entry in assay [12], in assay [13] and in assay [14] was “inactive” throughout.

On to `CCCCCCCCCCCC(=O)N(C)CC(=O)O`, for which the compound was called inactive in [1], in assay [2], in assay [3], in [4], in assay [15] and in [7]. Moreover, the Potency entry in assay [5], in assay [6], in assay [9] and in [14] was “inactive” in each case. Besides, the activity change, negative = inhibition in [8] was -13% [at 7.04 µM] (inactive). For the same compound, the Potency in assay [11] and in assay [12] was 66.4 µM (active) throughout. Besides, the activity, negative = cytotoxicity in [11] was 3.78% [at 8.53 µM] (inactive). For the same compound, in assay [12], the activity change, negative = cytotoxicity was -12.4% [at 8.55 µM] (inactive).

For the compound `Nc1cccc(C(F)(F)F)c1`, the compound was classed as inactive in assay [1], in assay [2], in assay [3] and in [4]. Besides, the Potency entry in assay [5], in [6], in [9], in assay [10], in assay [11] and in [12] was “inactive” in each case. Moreover, the Potency result in assay [13] and in [14] was “inactive” throughout.

For `O=c1n(CCCN2CCN(c3cccc(Cl)c3)CC2)nc2ccccn12`, the result in [1], in assay [2], in assay [3] and in assay [4] was inactive. Besides, the Potency result in assay [5], in [6], in assay [9] and in assay [14] was “inactive” throughout. Also, the Potency result in [10] is “inactive and 54.5 µM (active)”; in assay [11] it was “inactive and 54.5 µM (active)”; in assay [12], “inactive and 43.3 µM (active)”.

For the compound `O=C(O)C1=NN(c2ccc(S(=O)(=O)O)cc2)C(=O)C1`, the outcome in assay [1], in assay [2], in assay [3], in assay [4], in assay [15] and in [7] was inactive. The Potency entry in [5], in assay [6], in [8], in [9], in assay [11] and in assay [12] was “inactive” throughout. Besides, the Potency result in [13] was “inactive”.

With `Cc1cc(CC(=O)O)n(C)c1C(=O)c1ccc(Cl)cc1`, the call in assay [1], in assay [2], in assay [3], in assay [4], in [15] and in assay [7] was inactive. Further, the Potency result in assay [5], in assay [6], in assay [8], in assay [9], in assay [11] and in assay [12] was “inactive” in each case. The Potency result in assay [13] and in assay [14] was “inactive” each time.

With `C=C(CC(=O)O)C(=O)O`, the compound was called inactive in assay [1], in assay [2], in [3], in [4], in assay [15] and in [7]. For the same compound, the Potency result in assay [5], in assay [6], in assay [8], in assay [9], in assay [11] and in assay [12] was “inactive” each time. The Potency entry in assay [13] and in [14] was “inactive” throughout.

Take `O=C1C(N(CO)C(=O)NCO)N(CO)C(=O)N1CO` (stereo not given): the compound was classed as inactive in assay [1], in assay [2], in assay [3] and in assay [4]. The Potency entry in [5], in assay [6], in [9], in [10], in [11] and in assay [12] was “inactive” in each case. The Potency result in [14] is “inactive”.

Values taken from PubChem BioAssay (Tox21).
